Screening results deposited in PubChem BioAssay by National Center for Advancing Translational Sciences (NCATS).
USP2a inh – qHTS Assay for Inhibitors of Ubiquitin-specific Protease USP2a | actives 0.1% (n = 60,000) | AID 927, 2007 | Ubiquitin carboxyl-terminal hydrolase 2 (Homo sapiens), O75604 | USP2a enzymatic assay, qHTS inhibition | Potency, µM (titrated, usually from 38.3 µM), for inactives: at the top dose activity change, negative = inhibition, hits mostly inhibitors; note: nearly all actives have a fitted effect of over 60% in size
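Coupled readout: USP2-cleaved Ub-PLA2 (20nM final) turns over NBD C6-HPC (20uM final), Ex 460nm/Em 535nm after 2.5 h, time-zero read flagging artifacts. Enzyme (20nM final, pH 8.0 Tris) given 30 min RT with compound first; NEM defines full inhibition.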
CRE Fsk mod – Cell signaling CRE-BLA (Fsk stim); actives 2.5% (n = 71,000); Potency, µM (top dose mostly 38.2 µM), for the others: at the highest dose activity change, negative = inhibition, actives largely listed as activators; CHO CRE-bla reporter (cAMP response element driving beta-lactamase), forskolin EC10, beta-lactamase ratio; active = well fitted activation curve with a large enough effect in the signal ratio, with a control signal flat, not every such curve was filed as active; inconclusive = small, poorly fitted or top-dose-only effect, or effect the other way, or a change in a side signal; the % refers to the signal ratio; note: % of control where 0% means no effect
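Using CellSensor CRE-bla CHO cells in Opti-MEM with 0.5% dialyzed FBS, compounds were titrated with EC10 NKH 477 for 3 h at 37 °C. CCF4 ratio (460/530 nm) gave %Activity; AC50 derived.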
TSHR ag – qHTS Assay for Agonists of the Thyroid Stimulating Hormone Receptor; Thyrotropin receptor (Homo sapiens), P16473; HEK293-CNG-TSHR cells (CNG channel as cAMP sensor), membrane potential dye, cAMP; Potency, µM (highest dose often 57.1 µM), inactives show at the top dose activation, most hits filed as activators; actives 0.48% (n = 73,000); active = well fitted activation curve with a large enough effect in the main read-out, with a control signal flat, not every such curve was filed as active; inconclusive = small, poorly fitted or top-dose-only effect, or a change in a side signal; inactive = no such curve, though single readings can be large or run the other way; % of control where 0% means no effect;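 note: the control signal comes from parental cells without the receptor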
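HEK 293 cells stably expressing TSHR and a cAMP-gated CNG channel; parental CNG-only cells as counterscreen. Cells preloaded 60 min with membrane potential dye plus 100 uM RO 20-1724, then compound 30 min; fluorescence read at 590 nm.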
Casp7 inh – qHTS Assay for Allosteric/Competitive Inhibitors of Caspase-7; AID 889, 2007; Potency, µM (doses to about 57.5 µM), for inactives: top-dose activity change, negative = inhibition, usual class: inhibitors; recombinant caspase-7, Ac-DEVD-AFC fluorescence rate; actives 0.02% (n = 75,000); P55210; active = well fitted inhibition curve with a large enough effect in the main read-out, with a control signal flat, not every such curve was filed as active; inconclusive = small, poorly fitted or top-dose-only effect, or a change in a side signal; note: % of control where 0% means no effect
Target sequence (P55210 24-198 limits assumed): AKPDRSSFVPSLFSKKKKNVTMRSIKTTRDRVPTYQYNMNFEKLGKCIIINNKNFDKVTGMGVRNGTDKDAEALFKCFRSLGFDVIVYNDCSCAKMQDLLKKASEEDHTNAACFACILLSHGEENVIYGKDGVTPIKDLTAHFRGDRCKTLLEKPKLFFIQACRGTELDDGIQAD
Target sequence (P55210 207-303 limits assumed): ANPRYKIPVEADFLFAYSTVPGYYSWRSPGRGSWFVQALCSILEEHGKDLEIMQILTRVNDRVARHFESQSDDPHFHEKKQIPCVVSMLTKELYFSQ
Casp1 inh – qHTS Assay for Allosteric/Competitive Inhibitors of Caspase-1 | P29466 | Caspase-1 enzyme, Ac-WEHD-AFC fluorogenic rate | Potency, µM (titrated, usually from 57.5 µM), for the others: at the top dose activity change, negative = inhibition, actives largely listed as inhibitors | actives 0.03% (n = 75,000) | AID 900, 2007;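 note: plate controls were vehicle for no effect and no substrate for full effect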
Target sequence (P29466 120-297 limits assumed): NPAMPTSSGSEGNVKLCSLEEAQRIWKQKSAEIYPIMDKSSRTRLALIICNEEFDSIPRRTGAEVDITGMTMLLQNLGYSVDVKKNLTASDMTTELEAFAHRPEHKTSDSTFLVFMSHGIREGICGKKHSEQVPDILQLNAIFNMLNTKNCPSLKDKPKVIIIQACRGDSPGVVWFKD
Target sequence (P29466 317-404 limits assumed): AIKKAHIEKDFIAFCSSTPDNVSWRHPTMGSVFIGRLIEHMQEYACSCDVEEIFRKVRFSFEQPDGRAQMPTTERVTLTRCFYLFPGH
HEK293 cAMP cs – qHTS Assay for Agonists of the Thyroid Stimulating Hormone Receptor: Activators of Intracellular cAMP Concentrations in Parental HEK 293. parental HEK293 CNG cAMP sensor, membrane potential fluorescence. Potency, µM (series often up to 57.1 µM), without a hit: at the top dose activation, actives largely listed as activators. actives 2.5% (n = 73,000); note: % of control where 0% means no effect; nearly all actives have a fitted effect of over 55% in size
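Parental HEK 293 cells stably expressing a cAMP-gated CNG channel were loaded with membrane potential dye containing 100 uM RO 20-1724 for 60 min. Compound added for 30 min; depolarization read as fluorescence intensity at 590 nm.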
Numbers without * were called inactive; ? = inconclusive; · = no result given; [ ] = dose if it differs, or a comment. Rows were chosen to be rich in hits. Some 5% of all compounds tested hit in one or more screens of this group. Unless noted, calls come from the whole dose curve; as a rule, active = well fitted curve in the direction sought with a large enough effect; inconclusive = small, poorly fitted or top-dose-only effect, or another doubt; inactive = no such curve, though single readings can be large; an effect the other way counts as inactive or inconclusive. Potency is the fitted concentration of half-maximal effect.

SMILES | USP2a inh | CRE Fsk mod | TSHR ag | Casp7 inh | Casp1 inh | HEK293 cAMP cs
CCOc1ccccc1NC(=O)CSc1nc2c(c(=O)n1C)SC(C)C2 (stereo unspecified) | · | 5% | ? | -1% | 4% | 32µM*
COc1cc2c(cc1OC)-c1cc(NC3CCCC3)nc(=O)n1CC2 | 6% | 5µM* | · | -1% | -3% | 2%
Cc1ccc(C)c2[nH]c(=O)c(CN(Cc3nnnn3C3CCCCC3)CC3CCCO3)cc12 (stereo unspecified) | 31% | 1% | ? | 2% | -2% | 25µM*
Cn1c(C(=O)N2CCN(C(=O)c3ccco3)CC2)cc2c(=O)n(C)c3ccccc3c21 | · | 4µM* | -1% | -2% | -1% | -9%
Cc1ccc(-c2nnn(CC(=O)N(Cc3cccs3)C(C(=O)NC(C)(C)C)c3ccco3)n2)o1 (stereo unspecified) | 45% | ? | ? | -2% | 2% | 1µM*
CN(C)Cc1cc(C(C)(C)C)cc(CNC2CCCCC2)c1O | · | -1%[7.6 µM] | ? | -5%[11.5 µM] | 1%[11.5 µM] | ?
Cc1cc(-n2c(=O)c(C#N)cc3c(=O)n4cccc(C)c4nc32)no1 | 14% | 3.2µM* | · | ? | · | -7%
COc1cc(-c2nc(S(=O)(=O)c3ccccc3)c(N3CCOCC3)o2)cc(OC)c1OC | 14% | 1.3µM* | 9% | -1% | -2% | -2%
CN1CCc2c(sc3c2c(=O)n(-c2ccccc2)c2nnc(SCc4ccc(Cl)cc4)n32)C1 | 45% | 27% | 3% | -6% | -5% | 7%
COc1cc(/C=C/C(=O)O)ccc1O | -14% | · | · | -1% | 2% | ·
Cn1c(=O)c2c(nc(CN3CCCCC3)n2Cc2c(F)cccc2Cl)n(C)c1=O | · | 13µM* | ? | -1% | -1% | ?
Brc1c(CSc2nnc(-c3ccco3)o2)nc2ccccn12 | -13% | 3.2µM* | 3% | · | 2% | 17%
Cc1nnc(-n2cnc3ccccc32)c2ccccc12 | 0% | -13% | 4% | -1% | 2% | -3%
CCCCCCCCCCCCCCCC(=O)NC[C@@H](COP(=O)([O-])OCC[N+](C)(C)C)OCC | 24% | ? | · | 4% | 1% | 20%
Cn1c(=O)c2c(nc(/C=C\c3cccc(Cl)c3)n2C)n(C)c1=O | 10% | 6% | 6% | -3% | -1% | -4%
CCn1c2ccccc2c2nnc(SCC(=O)Nc3cc(C)on3)nc21 | 2% | 28% | 3% | 0% | 0% | 1%
COC(=O)C1C(C)OC(=O)NC1c1ccccc1 (stereo unspecified) | · | · | -3%[11.4 µM] | 1%[11.5 µM] | 2%[11.5 µM] | 0%[11.4 µM]
O=c1cnc2cnc(Oc3ccccc3)nc2n1Cc1cccs1 | 52% | -7% | ? | -2% | -6% | 20µM*
COc1ccc(-c2cc([C@H](O)[C@@H]3CCCCN3)c3ccccc3n2)cc1 | · | -21%[7.6 µM] | 6%[11.4 µM] | -3%[11.5 µM] | 2%[11.5 µM] | 2%[11.4 µM]
Cc1cc(Cl)nc(NC(=O)CSc2ccc(Cl)cc2)n1 | · | -2%[7.6 µM] | 3%[11.4 µM] | 5%[11.5 µM] | ? | 27%[11.4 µM]
C=CCn1c(SCC(=O)N2CCOCC2)nc2sc3c(c2c1=O)CCCC3 | 12% | ? | · | -4% | -2% | 4%
O=C(c1ccco1)N1CCC[C@@]2(CCN(C(c3ccccc3)c3ccccc3)C2)C1 | 151% | ? | ? | -3% | -3% | 16µM*
O=C(NCc1ccc2c(c1)OCO2)C(c1ccco1)N(C(=O)c1csnn1)c1ccccc1 (stereo unspecified) | 136% | ? | 3.2µM* | -1% | -1% | 7%
